ALOX12 inh = blocks human arachidonate 12S-lipoxygenase; P18054; purified 12hLO, xylenol orange hydroperoxide absorbance; Potency, µM (series often up to 108 µM), hits mostly inhibitors; hit rate 1.1% among 580,000; AID 1671190
Target sequence (P18054 whole entry, looked up): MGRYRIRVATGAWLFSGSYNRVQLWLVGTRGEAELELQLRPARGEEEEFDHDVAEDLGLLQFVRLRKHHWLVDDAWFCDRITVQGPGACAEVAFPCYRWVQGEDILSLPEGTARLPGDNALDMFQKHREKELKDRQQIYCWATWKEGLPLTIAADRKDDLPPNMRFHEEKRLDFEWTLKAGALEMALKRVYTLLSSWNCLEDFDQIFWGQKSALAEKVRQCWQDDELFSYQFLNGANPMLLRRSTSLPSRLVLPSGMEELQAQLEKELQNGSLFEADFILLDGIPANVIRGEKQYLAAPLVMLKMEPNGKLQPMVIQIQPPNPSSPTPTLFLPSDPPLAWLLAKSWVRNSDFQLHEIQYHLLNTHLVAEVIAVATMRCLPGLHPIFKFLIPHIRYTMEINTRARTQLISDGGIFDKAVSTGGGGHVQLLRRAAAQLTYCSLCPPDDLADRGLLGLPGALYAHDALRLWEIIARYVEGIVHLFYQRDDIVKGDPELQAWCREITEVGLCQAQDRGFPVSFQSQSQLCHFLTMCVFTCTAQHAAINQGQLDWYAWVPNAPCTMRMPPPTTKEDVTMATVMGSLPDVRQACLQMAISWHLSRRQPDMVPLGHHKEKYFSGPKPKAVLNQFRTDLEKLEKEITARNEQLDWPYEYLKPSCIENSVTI
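Purified human 12hLO at 150 nM in 25 mM Hepes, 0.01% Triton X-100, pH 7.0, preincubated 15 min at room temperature with compound. Reaction started with 40 uM arachidonic acid, 30 min at room temperature. Hydroperoxide measured by Fe-xylenol orange, 573/405 nm absorbance ratio.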
ELG1 DNA repair = blocks ELG1-dependent DNA repair in HEK293T cells. HEK293T ELG1-luciferase reporter, luminescence, 16 h; DNA damage induced by 5-fluorouridine. Potency, µM (highest dose often 46.1 µM), actives largely listed as inhibitors. hit rate 2.3% among 330,000. AID 504467; further: nearly all actives have a fitted effect of over 55% in size
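DMSO vehicle served as the neutral condition. Each well held 2,000 cells given 5-fluorouridine plus compound; after 16 hr at 37 °C/5% CO2, ONE-Glo was added and luciferase measured 30 min later.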
TDP1 cell CPT = DT40-hTDP1 cell growth loss with CPT | hit rate 12% among 420,000 | AID 686979 | chicken DT40 Tdp1-/-;hTDP1 cells + 20 nM CPT, ATP luminescence, 48 h | Potency, µM (series often up to 46.2 µM), most hits filed as inhibitors; further: nearly all actives have a fitted effect of over 55% in size
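Chicken DT40 Tdp1-/- cells complemented with human TDP1, 400 cells/well, exposed to compounds plus 20 nM camptothecin for at least 48 h at 37 C; viability read as ATP content by CellTiter-Glo luminescence.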
RORg inh = inhibitors of mouse ROR gamma transcriptional activity. P51450. Drosophila S2 Gal4-RORgamma UAS-luciferase reporter, 20 h. Potency, µM (top dose mostly 53.6 µM), most hits filed as inhibitors. hit rate 5.4% among 310,000. AID 2551; further: nearly all actives have a fitted effect of over 60% in size
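Luminescence from a UAS-regulated Photinus luciferase reporter in stably transfected Drosophila Schneider cells is measured; decreased signal marks ROR gamma inhibition. Fusion expression is induced by 700 uM copper sulfate for 20 hr.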
TDP1 cell noCPT = qHTS for Inhibitors of human tyrosyl-DNA phosphodiesterase 1 (TDP1): qHTS in cells in absence of CPT | DT40 Tdp1-/- hTDP1 cells, no CPT, ATP luminescence, 48 h | Potency, µM (top dose mostly 46.2 µM), usual class: inhibitors | hit rate 15% among 420,000 | AID 686978, 2013; further: nearly all actives have a fitted effect of over 55% in size
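Camptothecin absent (DMSO only). Human TDP1-complemented DT40 knockout cells, 400 cells/well, 37 °C for minimum 48 hr; ATP measured via CellTiter-Glo, 30 min dark incubation, luminescence.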
Gal4-VP16 FLuc = counter-screen for ROR gamma inhibitors: Gal4-VP16 reporter. Drosophila S2 Gal4-VP16 UAS-luciferase, luminescence, 20 h. Potency, µM (titrated, usually from 53.6 µM), usual class: inhibitors. hit rate 3.5% among 310,000. AID 2546;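 further: Gal4-VP16 expression switched on by copper sulfate through the metallothionein promoter; nearly all actives have a fitted effect of over 50% in size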
Numbers stand for hits; i = inactive; ? = inconclusive; nt = not tested or not shown; ! = not confirmed by another sample; [ ] = dose if it differs, or a comment. In the library only some 15% were active in any assay of this set; here they are far more common. The call rests on the fitted dose curve; in most records, active means well fitted curve in the direction sought with a large enough effect; inconclusive means small, poorly fitted or top-dose-only effect, or another doubt; inactive means no such curve, though single readings can be large; an effect the other way counts as inactive or inconclusive.

SMILES	ALOX12 inh	ELG1 DNA repair	TDP1 cell CPT	RORg inh	TDP1 cell noCPT	Gal4-VP16 FLuc
CCCCCCCCCC[N+](C)(C)CCCCCCCCCC	nt	nt	1.3µM	i[10 µM]	0.94µM	?
O=C1NC2C(O)C(O)C(O)C(O)C2c2cc3c(c(O)c21)OCO3 (stereo unspecified)	i	nt	0.16µM	nt	0.073µM	nt
CN(C)c1ccc(CC(=O)N2CCN(Cc3ccccc3)CC(O)C2)cc1 (stereo unspecified)	i	nt	nt	nt	nt	nt
CN1Cc2ccccc2-n2ccnc2C12CCN(C(=O)Cc1cccs1)CC2	i	nt	nt	nt	nt	nt
Cn1nc(-c2ccc(OCC(=O)N3CCN(Cc4ccccc4)CC3)cc2)c2ccccc2c1=O	?	?	13µM	i	6.5µM	?
CSc1ccc(C2SCC(=O)Nc3n[nH]c(C)c32)cc1 (stereo unspecified)	i	nt	nt	nt	nt	nt
Cc1cc(C)cc(C(=O)N2CCC3(CC2)c2nccn2-c2ccccc2CN3C)c1	i	nt	nt	nt	nt	nt
COc1cc(CCC(=O)N2CCC3(CC2)NCc2ccccc2-n2ccnc23)on1	i	nt	nt	nt	nt	nt
CC(C)c1ccc(NC(=O)c2ccc(F)c(S(=O)(=O)N3CCc4ccccc4C3)c2)cc1	?	nt	4.6µM	nt	5.2µM	nt
COC(=O)C1=C(c2ccc(F)cc2OCc2ccccc2)C[C@@H]2CC[C@H]1N2C(=O)NCc1cc(C)oc1C(F)(F)F	nt	?	20.6µM	nt	?	nt
Oc1cc[c]([Hg][Cl])cc1	nt	nt	0.3µM	2.5µM	0.27µM	2.8µM
CCC(CC)c1cc([C@H]2CN3CC[C@H]2C[C@@H]3CO)nc(-c2ccncc2)n1	i	nt	nt	nt	nt	nt
O=C(NC[C@H]1C[C@@H]2CCN1C[C@@H]2CN1CCCCC1)c1ccccc1	i	nt	nt	nt	nt	nt
COC(=O)C1=C(c2ccc(F)cc2OCc2ccccc2)C[C@@H]2CC[C@H]1N2C(=O)NCc1ccccc1	i	?	?	nt	?	nt
C#C[C@H]1CN2CC[C@H]1C[C@@H]2CNS(=O)(=O)Cc1ccccc1	i	nt	nt	nt	nt	nt
CCCCCn1c(=O)c(C(=O)Nc2ccccn2)c(O)c2ccccc21	i	i	3.7µM	i[1.91 µM]	4.6µM	?
O=C(Nc1ccncc1)C(=O)c1cn(Cc2ccc(Cl)cc2)c2ccccc12	i	nt	nt	nt	nt	nt
CCCN1CCc2cccc3c2C1Cc1ccc(O)c(O)c1-3 (stereo unspecified)	?	nt	3.66µM	nt	i	nt
CC(C)c1ccc(Oc2cccc3c2S(=O)(=O)N(C2CCCC2)CC(COCc2ccccc2)O3)cc1 (stereo unspecified)	i	nt	10µM	nt	9.2µM	nt
CN(C)c1ccc(N=O)cc1	nt	nt	0.56µM	2.2µM	5µM	5.6µM
N#Cc1ccccc1CN1CCN(c2ccccc2)CC1	i	nt	nt	nt	nt	nt
CCCCCn1c(=O)c(C(=O)Nc2ccncc2)c(O)c2ccccc21	nt	?	nt	i	nt	i
O=C(O)c1ccc2c(c1)C1C(Cl)C(Sc3ccccc3[N+](=O)[O-])CC1C(c1cccc([N+](=O)[O-])c1)N2 (stereo unspecified)	nt	i	i	i	i	i
Fc1ccc(C(OCCN2CCN(C/C=C/c3ccccc3)CC2)c2ccc(F)cc2)cc1	?	nt	5.17µM	nt	3.26µM	nt
N[C@H](CCP(=O)(O)O)C(=O)O	3.55µM!	nt	i	i	i	i
SMILES	ALOX12 inh	ELG1 DNA repair	TDP1 cell CPT	RORg inh	TDP1 cell noCPT	Gal4-VP16 FLuc
O=C(CSc1ccc(-c2ccco2)nn1)Nc1ccccc1	i	?	i	i	?	i
Cc1oc(-c2ccc(Cl)cc2)nc1CN1CCC(C(=O)NCCCN2CCN(c3cccc(Cl)c3)CC2)CC1	?	nt	5.2µM	nt	2.6µM	nt
CC#C[C@]1(O)CC[C@H]2[C@@H]3C[C@H](C)C4=CC(=O)CC[C@]4(C)[C@H]3CC[C@@]21C	i[22.9 µM]	nt	nt	nt	nt	nt
O=C(Nc1ccc(Cl)cc1)Nc1ccc(Cl)c(Cl)c1	i	?	4.61µM	i[10 µM]	2.91µM	?
CCCCNS(=O)(=O)c1ccc(OCC(=O)N2CCN(Cc3ccc4c(c3)OCO4)CC2)cc1	i	i	10.3µM	i	?	5.62µM
Cc1cccc(C)c1Oc1nc(-c2ccccc2)ncc1S(=O)(=O)c1ccccc1	i	i	?	?	18µM	i
CN(c1ccccc1)S(=O)(=O)c1cccc(C(=O)N2CCN(c3ccccn3)CC2)c1	i	?	18.4µM	i	16.4µM	i
CSc1ccc(CN2CCN(C(=O)COc3ccc(C)cc3)CC2)cc1	?	?	?	i	18µM	i
COc1ccc(CN2CCN(C(=O)COc3cccc(C)c3)CC2)c(OC)c1	?	i	?	i	?	i
O=C(c1ccc2c(c1)N(Cc1ccc(F)cc1)C(=O)c1ccccc1S2)N1CCC2(CC1)OCCO2	?	nt	16.4µM	nt	16.4µM	nt
c1ccc2c(CNC3CCCCCC3)c[nH]c2c1	i	i	3.3µM	?	7.3µM	i
COc1ccccc1-c1cc([C@H]2CN3CC[C@H]2C[C@@H]3COC(=O)Nc2ccc(C(C)C)cc2)nc(C)n1	44.7µM	nt	nt	nt	nt	nt
Cc1nc(-c2ccco2)cc([C@H]2CN3CC[C@H]2C[C@@H]3CNCc2ccccc2)n1	i	nt	nt	nt	nt	nt
C=CCc1ccc(OCCn2nnc3ccccc32)c(OC)c1	?	?	10.3µM	?	8.2µM	?
COc1cc2c(cc1OCc1ccccc1)NC(=O)C21CCN(c2cnccn2)CC1	i	nt	nt	nt	nt	nt
c1ccc(C2(NC3=NCCO3)CCCCC2)cc1	i	nt	?	nt	9.2µM	nt
COc1ccc(-c2cn(C[C@H]3CC4CCN3C[C@@H]4C(=O)NCCNC(C)=O)nn2)cc1 (stereo partly specified)	i	nt	nt	nt	nt	nt
COCCNC(=O)[C@H]1CN2CCC1C[C@@H]2Cn1cc(-c2ccc(-c3ccccc3)cc2)nn1 (stereo partly specified)	i	nt	nt	nt	nt	nt
COCCN1C[C@H]2CN(Cc3ccccn3)CCN2C1=O	i	nt	nt	nt	nt	nt
C=CCNC(=O)CSC(c1ccc(F)cc1)c1ccc(F)cc1	i	nt	nt	nt	nt	nt
C[C@@]1(CO)[C@H](O)CC[C@@]2(C)[C@H]1CC[C@H]1C[C@@H]3C[C@@]12CC[C@]3(O)CO	?	i	0.104µM	i	0.131µM	i
Clc1ccccc1CNCCc1c[nH]c2ccccc12	i	nt	i	nt	?	nt
Cc1ncc2c(n1)C[C@@H]1CC[C@H]2N1C(=O)Nc1ccc2c(c1)OCCO2	i	nt	nt	nt	nt	nt
CCOC(=O)c1c(C)n(Cc2ccc3c(c2)OCO3)c2ccc(O)cc12	?	?	?	i	?	i
C#CCN1CCN(c2cccc(C)c2)CC1	i	nt	nt	nt	nt	nt
CCC(=NCCc1ccccc1)c1c(O)n(C)c(=O)n(C)c1=O	i	?	?	i	8.2µM	?
O=C(Nc1ccc2oc(-c3cccnc3)nc2c1)c1ccc(-c2cccc(Cl)c2)o1	i	nt	i	nt	7.31µM	nt

High-throughput results deposited in PubChem BioAssay by National Center for Advancing Translational Sciences (NCATS).
